Out of some 5,500 compounds screened, about 2,000 (36%) were called active. Another 18% or so got no clear call; they are omitted. Cut-off read from the data, not from the text of the source: active = normalized growth mostly below about 0.91 (no sharp cut-off); inconclusive = no clear call, values can overlap the other calls; inactive = mostly above about 0.92. The list shows a part of the results.
Test: chemical genetic growth profiling, strain panel (AID 1159580);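 note: tested at 20 µM; growth read once vehicle control cultures reached saturation at 30 °C; 1 = growth at the plate median or of vehicle wells; lower values mean less growth of the strain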
Conditions: growth OD

Measured: normalized growth

OC1=Cc2c(O)cc(O)cc2OC1(O)c1ccc(O)c(O)c1 (stereo not drawn)
inactive: S. cerevisiae deletion strains, locus YBR021W, strain FUR4, active compounds read low 1.06 | S. cerevisiae deletion strains, locus YBR229C, strain ROT2, active compounds read low 1 | S. cerevisiae deletion strains, locus YCL029C, strain bik1, active compounds read low 0.997 | S. cerevisiae deletion strains, locus YDL035C, strain GPR1, active compounds read low 1.02 | S. cerevisiae deletion strains, locus YDL074C, strain BRE1, active compounds read low 0.962 | S. cerevisiae deletion strains, locus YDL101C, strain DUN1, active compounds read low 0.99 | S. cerevisiae deletion strains, locus YDL134C, strain PPH21, active compounds read low 0.975 | S. cerevisiae deletion strains, locus YDL185W, strain tfp1, active compounds read low 0.96 | S. cerevisiae deletion strains, locus YDL192W, strain arf1, active compounds read low 1 | S. cerevisiae deletion strains, locus YDR101C, strain arx1, active compounds read low 1.03 | S. cerevisiae deletion strains, locus YDR162C, strain NBP2, active compounds read low 0.956 | S. cerevisiae deletion strains, locus YDR318W, strain mcm21, active compounds read low 1 | S. cerevisiae deletion strains, locus YDR388W, active compounds read low 0.994 | S. cerevisiae deletion strains, locus YDR502C, strain sam2, active compounds read low 1.01 | S. cerevisiae deletion strains, locus YER110C, active compounds read low 0.993 | S. cerevisiae deletion strains, locus YER155C, strain BEM2, active compounds read low 1.02 | S. cerevisiae deletion strains, locus YER167W, strain BCK2, active compounds read low 1.01 | S. cerevisiae deletion strains, locus YGL078C, strain dbp3, active compounds read low 0.972 | S. cerevisiae deletion strains, locus YGL086W, strain mad1, active compounds read low 0.997 | S. cerevisiae deletion strains, locus YGL248W, strain PDE1, active compounds read low 0.979 | S. cerevisiae deletion strains, locus YGR078C, strain PAC10, active compounds read low 0.962 | S. cerevisiae deletion strains, locus YGR135W, strain pre9, active compounds read low 0.972 | S. cerevisiae deletion strains, locus YGR252W, strain gcn5, active compounds read low 1.1 | S. cerevisiae deletion strains, locus YHR030C, strain SLT2, active compounds read low 0.984 | S. cerevisiae deletion strains, locus YHR079C, strain IRE1 (second series), active compounds read low 0.995 | S. cerevisiae deletion strains, locus YHR094C, strain hxt1, active compounds read low 0.995 | S. cerevisiae deletion strains, locus YHR129C, strain ARP1, active compounds read low 0.985 | S. cerevisiae deletion strains, locus YHR200W, strain rpn10, active compounds read low 0.997 | S. cerevisiae deletion strains, locus YIL066C, strain RNR3, active compounds read low 0.991 | S. cerevisiae deletion strains, locus YIL073C, strain SPO22, active compounds read low 0.972 | S. cerevisiae deletion strains, locus YIL125W, strain kgd1, active compounds read low 0.989 | S. cerevisiae deletion strains, locus YIR030C, strain dcg1, active compounds read low 0.989 | S. cerevisiae deletion strains, locus YJL095W, strain BCK1, active compounds read low 0.965 | S. cerevisiae deletion strains, locus YJL134W, strain LCB3, active compounds read low 0.997 | S. cerevisiae deletion strains, locus YJL168C, strain set2, active compounds read low 0.991 | S. cerevisiae deletion strains, locus YJL187C, strain SWE1 (second series), active compounds read low 0.966 | S. cerevisiae deletion strains, locus YKL009W, strain mrt4, active compounds read low 0.997 | S. cerevisiae deletion strains, locus YKL068W, active compounds read low 0.981 | S. cerevisiae deletion strains, locus YKL085W, strain MDH1 (second series), active compounds read low 0.986 | S. cerevisiae deletion strains, locus YKL085W, strain MDH1, active compounds read low 0.986 | S. cerevisiae deletion strains, locus YKL190W, strain CNB1, active compounds read low 0.992 | S. cerevisiae deletion strains, locus YKR001C, strain vps1, active compounds read low 1 | S. cerevisiae deletion strains, locus YLR039C, strain RIC1, active compounds read low 1 | S. cerevisiae deletion strains, locus YLR058C, strain SHM2, active compounds read low 0.984 | S. cerevisiae deletion strains, locus YLR102C, strain apc9, active compounds read low 0.993 | S. cerevisiae deletion strains, locus YLR268W, strain sec22, active compounds read low 1.02 | S. cerevisiae deletion strains, locus YLR342W, strain FKS1 (second series), active compounds read low 0.935 | S. cerevisiae deletion strains, locus YLR371W, strain rom2, active compounds read low 0.975 | S. cerevisiae deletion strains, locus YLR418C, strain cdc73, active compounds read low 1.02 | S. cerevisiae deletion strains, locus YML016C, strain PPZ1, active compounds read low 0.972 | S. cerevisiae deletion strains, locus YML032C, strain rad52, active compounds read low 1.02 | S. cerevisiae deletion strains, locus YML124C, strain tub3, active compounds read low 1 | S. cerevisiae deletion strains, locus YMR078C, strain ctf18, active compounds read low 0.99 | S. cerevisiae deletion strains, locus YMR223W, strain ubp8, active compounds read low 0.987 | S. cerevisiae deletion strains, locus YMR307W, strain GAS1, active compounds read low 0.971 | S. cerevisiae deletion strains, locus YNL067W, strain RPL9B, active compounds read low 0.967 | S. cerevisiae deletion strains, locus YNL153C, strain GIM3, active compounds read low 0.964 | S. cerevisiae deletion strains, locus YNL233W, strain BNI4, active compounds read low 0.998 | S. cerevisiae deletion strains, locus YNL250W, strain rad50, active compounds read low 0.97 | S. cerevisiae deletion strains, locus YNL271C, strain bni1, active compounds read low 0.978 | S. cerevisiae deletion strains, locus YNL298W, strain CLA4, active compounds read low 0.986 | S. cerevisiae deletion strains, locus YNL307C, strain MCK1, active compounds read low 0.999 | S. cerevisiae deletion strains, locus YNR052C, strain pop2, active compounds read low 0.981 | S. cerevisiae deletion strains, locus YOL006C, strain TOP1, active compounds read low 0.945 | S. cerevisiae deletion strains, locus YOL012C, strain htz1 0.48 | S. cerevisiae deletion strains, locus YOL147C, strain pex11, active compounds read low 1.01 | S. cerevisiae deletion strains, locus YOR061W, strain CKA2, active compounds read low 0.987 | S. cerevisiae deletion strains, locus YOR069W, strain VPS5, active compounds read low 0.988 | S. cerevisiae deletion strains, locus YOR136W, strain idh2, active compounds read low 1 | S. cerevisiae deletion strains, locus YOR144C, strain elg1, active compounds read low 0.996 | S. cerevisiae deletion strains, locus YOR184W, strain ser1, active compounds read low 1.05 | S. cerevisiae deletion strains, locus YOR316C, strain cot1, active compounds read low 0.984 | S. cerevisiae deletion strains, locus YPR119W, strain clb2, active compounds read low 0.995 | S. cerevisiae deletion strains, locus YPR141C, strain kar3, active compounds read low 0.974 | S. cerevisiae deletion strains, locus YPR163C, strain tif3, active compounds read low 0.999 | S. cerevisiae deletion strains, locus YPR167C, strain met16, active compounds read low 0.999 | S. cerevisiae deletion strains, strain wtn01, active compounds read low 1.01 | S. cerevisiae strains, strain wild type, active compounds read low 0.998

— PubChem BioAssay AID1159580 (chemical genetic matrix, 2015)
